In the library only some 3.3% were active in any assay of this set; here they are far more common.
RE007 growth inh – qHTS Assay for Inhibitors of the HIV-1 protein Vpr; S. pombe RE007 Vpr strain, BacTiter-Glo ATP luminescence, 24 h; Potency, µM (series often up to 92.2 µM), inactives show at the top dose activity change, negative = less growth, actives largely listed as inhibitors; actives 0.21% (n = 360,000); AID 651644, 2012; active = well fitted falling curve with a large enough effect; inconclusive = small, poorly fitted or top-dose-only effect; inactive = no such curve, though single readings can be large or run the other way; also: potency is read from the fitted curve at half-maximal effect; % is scaled to controls: 0 for no effect and ±100 for the full control effect; nearly all actives have a fitted effect of over 50% in size
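Fission yeast RE007 carrying one integrated HIV-1 vpr copy, seeded at OD 0.01 in PMG+AL medium with 23 nL pinned compound. Grown 24 h at 30 degrees; viability read by BacTiter-Glo luminescence after 5 min.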
NS1 inh – qHTS Assay for Inhibitors of Influenza NS1 Protein Function. Potency, µM (doses to about 46.1 µM), for the others: at the highest dose activity, positive = more growth. actives 0.4% (n = 270,000); calls by dose curve; also: potency is read from the fitted curve at half-maximal effect; actives are rising curves; nearly all actives have a fitted effect of over 50% in size
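Growth recovery, yeast-based: influenza A NS1 expressed in S. cerevisiae causes slow growth, and suppressors are detected by OD600. The parent strain without NS1 is used as positive control.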
LmPK inhibitor – qHTS Assay for Inhibitors of Leishmania Mexicana Pyruvate Kinase (LmPK). Potency, µM (top dose mostly 57.5 µM), inactives show top-dose activity change, negative = inhibition, usual class: inhibitors. Q27686. purified LmPK, Kinase-Glo ATP luminescence, 1 h. actives 0.37% (n = 290,000); also: potency is read from the fitted curve at half-maximal effect; % is scaled to controls: 0 for no effect and ±100 for the full control effect
Target sequence (Q27686 whole entry, looked up): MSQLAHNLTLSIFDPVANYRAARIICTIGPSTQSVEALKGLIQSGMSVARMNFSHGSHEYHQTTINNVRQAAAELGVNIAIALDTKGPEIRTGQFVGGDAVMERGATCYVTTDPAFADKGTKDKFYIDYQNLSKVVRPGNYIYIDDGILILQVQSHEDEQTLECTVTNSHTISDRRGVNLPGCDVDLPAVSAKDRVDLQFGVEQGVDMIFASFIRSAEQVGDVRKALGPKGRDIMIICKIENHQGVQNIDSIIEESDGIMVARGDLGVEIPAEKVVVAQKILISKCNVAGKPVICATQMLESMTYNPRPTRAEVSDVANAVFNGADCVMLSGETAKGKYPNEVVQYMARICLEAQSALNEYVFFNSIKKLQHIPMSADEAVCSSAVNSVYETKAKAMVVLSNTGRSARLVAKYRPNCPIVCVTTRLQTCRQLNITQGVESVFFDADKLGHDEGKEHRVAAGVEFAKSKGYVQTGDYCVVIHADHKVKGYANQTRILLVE
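Pyruvate kinase activity monitored as ATP production (luciferase luminescence). Conditions: 0.1 nM enzyme, 0.5 mM PEP, 0.1 mM ADP, 1 h, RT; normalized against uninhibited and no-enzyme wells.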
SARS PLpro yeast-1 – qHTS of Yeast-based Assay for SARS-CoV PLP; actives 0.19% (n = 330,000); S. cerevisiae expressing SARS-CoV PLpro, growth rescue; Potency, µM (highest dose often 32.9 µM), inactives show at the highest dose activity, positive = growth rescue, usual class: activators; AID 485353, 2010; calls by dose curve; also: potency is read from the fitted curve at half-maximal effect; 0% is about no effect; nearly all actives have a fitted effect of over 55% in size
Sm TGR inh – qHTS Assay for the Inhibitors of Schistosoma Mansoni Peroxiredoxins; Potency, µM (doses to about 114 µM), for the others: at the highest dose activity change, negative = inhibition, usual class: inhibitors; actives 3% (n = 360,000); Schistosoma mansoni thioredoxin glutathione reductase (TGR), Q962Y6; AID 485364, 2010; purified TGR, DTNB reduction, TNB absorbance 405 nm; also: potency is read from the fitted curve at half-maximal effect; % is scaled to controls: 0 for no effect and ±100 for the full control effect; nearly all actives have a fitted effect of over 60% in size
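Kinetic colorimetric format: TGR-catalysed, NADPH-driven DTNB reduction monitored via TNB absorbance. Enzyme dispensed at 20 nM; compound exposure 15 min at room temperature before reaction start.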
Tb PYK inh – qHTS of Trypanosoma Brucei Inhibitors. TbPYK enzyme, Kinase-Glo Plus ATP luminescence, 45 min. Potency, µM (highest dose often 76.8 µM), for inactives: top-dose activity, negative = inhibition, hits mostly inhibitors. actives 0.12% (n = 410,000). AID 624173, 2012; also: potency is read from the fitted curve at half-maximal effect; % is scaled to controls: 0 for no effect and ±100 for the full control effect; nearly all actives have a fitted effect of over 50% in size
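Luminescence from Kinase-Glo Plus, added after a 45-minute room-temperature reaction, served as the end-point read-out. The enzyme and substrate were preincubated with compound before ADP (130 uM final) initiated turnover. Concentration-effect curves came from normalized qHTS data.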
SARS PLpro yeast-2 – qHTS of Yeast-based Assay for SARS-CoV PLP: Hit Validation. shares compounds with SARS PLpro yeast-1. yeast expressing SARS-CoV PLpro, growth phenotype rescue. calls only. actives 19% (n = 1,000). AID 652038, 2013; call rule not given here
Starred values were filed as active, the others as inactive; i = inactive; ? = inconclusive; · = no result shown; + = active, no number. Unless noted, calls follow the shape of the dose curve; as a rule, active = well fitted curve in the direction sought with a large enough effect; inconclusive = small, poorly fitted or top-dose-only effect, or another doubt; inactive = no such curve, though single readings can be large; an effect the other way counts as inactive or inconclusive.

SMILES | RE007 growth inh | NS1 inh | LmPK inhibitor | SARS PLpro yeast-1 | Sm TGR inh | Tb PYK inh | SARS PLpro yeast-2
COc1ccc2nc(SCC(=O)N3CC(=O)Nc4ccccc43)c(C#N)cc2c1 | 5% | 5% | -4% | ? | -13% | -3% | i
COc1ccc(S(=O)(=O)N2CCCCC2)cc1C(C)C | -1% | -52% | -3% | ? | 0% | -10% | i
C[C@@]12CC[C@@H]3[C@@H](CC[C@H]4C[C@@H](O)CC[C@]43C)[C@H]1CC[C@@H]2c1cc(C(F)(F)F)n[nH]1 | · | -45% | · | · | · | · | ·
CCN1C(=O)/C(=C2/C=CC=CN2C)OC1=S | -20% | -144% | -3% | 11µM* | -2% | -7% | i
O=C(N/N=C/c1ccc(OC(F)F)cc1OC(F)F)c1ccc(Br)cc1 | 7% | 5% | 8% | · | 9% | 0% | i
Cc1cc(NC(=O)CCC(=O)N(CC(=O)NC2CCCC2)c2ccccc2)no1 | -9% | -2% | 0% | 1% | -28% | 0% | ·
O=C(Cn1ncc2c3ccccc3n(Cc3cccc(Cl)c3)c2c1=O)N1CCCCCC1 | · | · | · | · | 3% | -7% | ·
Cc1c(C(=O)N(Cc2ccccc2F)C2CCS(=O)(=O)C2)oc2ccccc12 (configuration not stated) | · | · | · | · | 1% | -2% | ·
CC(=O)c1cccc(CN2CCC(C(=O)Nc3ccc(Oc4cccnc4)cc3)CC2)c1 | -3% | 11% | -3% | ? | -16% | -3% | i
CCC(=O)N(C)CCc1cc2c(c(OC)c1/C=N/NC(=O)c1ccccc1O)OCO2 | -4% | 19% | 6% | ? | 0% | -5% | +
Cc1ccc(N2CC(C(=O)NCCC(C)C)CC2=O)cc1 (configuration not stated) | 24% | -12% | 0% | 2% | -5% | -10% | ·
Nc1nc(SCC(=O)OCc2ccccc2)[nH]c(=O)c1NC(=O)c1ccco1 | -8% | -27% | 1% | ? | 0% | 6% | i
COc1ccc(CNC(=O)CCc2ccc(S(=O)(=O)N3CCCCCC3)cc2)cc1OC | -6% | · | · | -7% | -8% | -12% | ·
Cc1ccc(N=Nc2ccc(O)c3ncccc23)cc1 | 1% | -14% | -3% | 4µM* | 1% | -13% | i
CCOC(=O)Nc1sc2c(c1C(N)=O)CCC(C)C2 (configuration not stated) | -5% | -1% | -1% | -2% | -6% | -2% | ·
O=C(COC(=O)/C=C/c1ccc(F)cc1)NCc1ccco1 | 3% | · | -2% | 0% | 3% | -3% | ·
Cc1cc2c(cc1S(=O)(=O)N1CCN(c3ccc(Cl)cc3)CC1)OCCN2C | 0% | 7% | -2% | 0.89µM* | -27% | -8% | i
COc1ccc(C(=O)CC(=O)C(=O)NCCc2cccc(C)c2)cc1 | -6% | 8% | 1% | 20µM* | 5% | 0% | +
COc1ccc(N(CN2C(=O)c3ccccc3C2=O)C(=O)C(C)C)cc1 | -3% | -16% | -2% | 4% | 6% | -7% | ·
CCN(CC)c1ccc(/C=N/NC(=O)c2c(Cl)cnn2C)c(O)c1 | ? | -64% | 0% | ? | -25% | 0% | i
CC(Sc1nnc(NCc2ccccc2)s1)C(=O)Nc1ccc2c(c1)C(=O)c1ccccc1C2=O (configuration not stated) | 13% | ? | -5% | ? | 1% | -25% | +
Clc1ccc(C2=Nc3cc(Cl)ccc3OC2)cc1 | -16% | -9% | -16% | 0% | -4% | 0% | ·
CCOc1ccc(NC(=O)CN(C)C(=O)c2c(C)nn(-c3ccc(F)cc3)c2Cl)cc1OCC | -2% | · | · | ? | 1% | -10% | i
COc1ccc(Cl)cc1NC(=O)COC(=O)/C=C/c1c(C)nn(C2CCS(=O)(=O)C2)c1Cl (configuration not stated) | 0% | 8% | 1% | ? | -3% | 3% | i
Cc1cccc(-n2c(O)c(/C=N/NC(=O)c3ccccc3Cl)c3ccccc3c2=O)n1 | 2% | ? | 2% | 14µM* | -12% | 5% | i
SMILES | RE007 growth inh | NS1 inh | LmPK inhibitor | SARS PLpro yeast-1 | Sm TGR inh | Tb PYK inh | SARS PLpro yeast-2
COc1cc(CN(C(=O)COc2ccc(Br)cc2)c2ccccn2)cc(OC)c1OC | · | · | · | · | 2% | 2% | ·
Cc1ccc(S(=O)(=O)c2cn(Cc3ccccc3F)c3cc4c(cc3c2=O)OCO4)cc1 | · | · | · | · | 17% | -5% | ·
COc1ccccc1NC(=O)CSc1ccc(-c2ccccn2)nn1 | 3% | -118% | 0% | -19% | -1% | -4% | ·
Cc1csc(CNc2ncnc3ccc(-c4ccc5c(ccn5C)c4)cc23)c1 | · | · | · | -13% | -7% | · | ·
COc1cc(C(=O)NC(=S)NNC(=O)c2cnccn2)cc(OC)c1OC | 13% | -31% | -4% | ? | -7% | -3% | i
O=C(Cc1csc(N2CCOCC2)n1)N/N=C/c1ccc(O)c(O)c1O | 12% | · | -2% | 10µM* | ? | -4% | i
Cc1cc(/C=N/NC(N)=S)c(C)n1-c1ccc(Cl)c(Cl)c1 | ? | 23% | 3% | ? | 5% | -10% | i
CCc1ccc2[nH]c(=O)c(C(c3nnnn3Cc3ccccc3)N3CCOCC3)cc2c1 (configuration not stated) | -18% | 1% | 2% | ? | 0% | -10% | ·
CC(=O)NCCC(=O)Nc1nc(-c2ccc3ccccc3c2)cs1 | 1% | -1% | 0% | ? | 3% | -1% | i
CCc1ccc(N2C(=O)NC(=O)/C(=C\c3cccn3CCOc3ccc(C(C)C)cc3)C2=O)cc1 | 5% | 9% | 1% | 10% | ? | -10% | ·
Cc1ccc(S(=O)(=O)c2nc(NCCN(C)C)sc2Cl)cc1 | 12% | 8% | 10% | ? | -19% | -3% | i
CCOc1cc(CNc2cccc3[nH]c(C)nc23)ccc1OC | -12% | 8% | 7% | -2% | -28% | -7% | ·
O=C(N/N=C/c1cc(Cl)ccc1O)C(=O)Nc1ccccc1OC(F)(F)C(F)F | -25% | 2% | 0% | 2µM* | 0% | -2% | i
Oc1ccc(/C=N/Nc2ncc(Br)cn2)c(O)c1 | -3% | -4% | -6% | ? | 2% | -10% | i
CCc1nc(Cl)c(C#N)c2c1CCCC2 | -6% | 1% | -1% | 4µM* | -3% | 0% | i
CCn1c(=O)c2cc(C(=O)NCCc3cccc(C)c3)sc2c2ccccc21 | · | · | · | · | -5% | 0% | ·
O=C(Nc1ccc(Cl)cc1)N(CCCN1CCOCC1)Cc1cccs1 | 3% | -13% | 4% | ? | 0% | -2% | i
